Reference: the supplement of paper PMC11732987, “Enantioselective OTUD7B fragment discovery through chemoproteomics screening and high-throughput optimisation” (Communications Chemistry, 2025)

How the values were obtained:
Experiment in all cases: log2 ratio of Biotin-Ahx-Ub-VS probe labelling (fragment/DMSO); higher = less target engagement (more negative = stronger competition), active = hit call of the paper (q ≤ 0.05, log2 ratio ≤ -1)
Settings in all cases: compound concentration: 200 uM; treatment time: 3 h
[1] = target: T1, USP19 (UniProt O94966)
T1 sequence (whole entry): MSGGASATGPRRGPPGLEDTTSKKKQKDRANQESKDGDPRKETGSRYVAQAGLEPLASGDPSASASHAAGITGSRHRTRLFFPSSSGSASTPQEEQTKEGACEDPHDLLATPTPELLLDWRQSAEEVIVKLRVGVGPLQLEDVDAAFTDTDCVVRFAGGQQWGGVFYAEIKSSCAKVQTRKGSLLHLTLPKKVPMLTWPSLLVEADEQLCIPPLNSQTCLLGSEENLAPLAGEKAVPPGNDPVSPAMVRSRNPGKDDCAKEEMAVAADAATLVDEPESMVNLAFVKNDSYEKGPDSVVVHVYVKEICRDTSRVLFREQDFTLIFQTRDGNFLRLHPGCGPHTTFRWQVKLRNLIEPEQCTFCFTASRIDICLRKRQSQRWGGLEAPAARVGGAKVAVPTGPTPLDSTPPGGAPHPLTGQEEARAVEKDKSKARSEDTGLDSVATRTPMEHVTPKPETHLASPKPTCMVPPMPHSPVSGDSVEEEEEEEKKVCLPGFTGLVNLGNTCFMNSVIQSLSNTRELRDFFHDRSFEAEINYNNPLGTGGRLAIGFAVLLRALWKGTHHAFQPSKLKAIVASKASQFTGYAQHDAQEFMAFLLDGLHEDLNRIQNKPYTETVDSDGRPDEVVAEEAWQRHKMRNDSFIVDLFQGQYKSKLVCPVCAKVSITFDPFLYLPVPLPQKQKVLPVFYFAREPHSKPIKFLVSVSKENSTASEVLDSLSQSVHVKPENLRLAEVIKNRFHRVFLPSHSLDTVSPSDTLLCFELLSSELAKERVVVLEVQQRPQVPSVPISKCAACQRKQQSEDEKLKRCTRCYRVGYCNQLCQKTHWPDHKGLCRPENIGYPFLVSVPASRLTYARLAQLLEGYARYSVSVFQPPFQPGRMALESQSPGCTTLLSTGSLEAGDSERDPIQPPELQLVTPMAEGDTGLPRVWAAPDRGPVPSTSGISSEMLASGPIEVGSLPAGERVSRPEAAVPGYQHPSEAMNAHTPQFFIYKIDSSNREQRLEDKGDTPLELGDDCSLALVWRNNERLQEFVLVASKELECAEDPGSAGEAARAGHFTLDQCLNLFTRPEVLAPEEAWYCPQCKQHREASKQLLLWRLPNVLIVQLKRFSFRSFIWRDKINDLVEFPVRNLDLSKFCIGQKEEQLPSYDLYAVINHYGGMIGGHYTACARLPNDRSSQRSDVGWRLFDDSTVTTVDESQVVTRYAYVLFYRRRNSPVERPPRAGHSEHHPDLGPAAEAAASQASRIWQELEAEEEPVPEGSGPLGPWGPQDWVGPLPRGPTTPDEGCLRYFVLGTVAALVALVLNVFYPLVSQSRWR
Summary of the method: (§1)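 HEK293T lysate (495 µg per sample, in Tris/CHAPS/IGEPAL buffer with protease inhibitors) was treated in triplicate with fragment at 200 µM or with DMSO for 3 h. It was then treated with Biotin-Ahx-Ub-VS (0.5 µM final) for 1 h. Labelled DUBs were NeutrAvidin-enriched, digested with LysC and trypsin, and run by diaPASEF LC-MS/MS. Spectronaut label-free quantities were global-median-normalised. Values are average log2 ratios fragment/DMSO by unpaired t-test, using proteins with ≥2 unique peptides.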

[2] = target: USP24 (UniProt Q9UPU5)
Summary of the method: as §1

[3] = target: T2, USP25 (UniProt Q9UHP3)
T2 sequence (whole entry): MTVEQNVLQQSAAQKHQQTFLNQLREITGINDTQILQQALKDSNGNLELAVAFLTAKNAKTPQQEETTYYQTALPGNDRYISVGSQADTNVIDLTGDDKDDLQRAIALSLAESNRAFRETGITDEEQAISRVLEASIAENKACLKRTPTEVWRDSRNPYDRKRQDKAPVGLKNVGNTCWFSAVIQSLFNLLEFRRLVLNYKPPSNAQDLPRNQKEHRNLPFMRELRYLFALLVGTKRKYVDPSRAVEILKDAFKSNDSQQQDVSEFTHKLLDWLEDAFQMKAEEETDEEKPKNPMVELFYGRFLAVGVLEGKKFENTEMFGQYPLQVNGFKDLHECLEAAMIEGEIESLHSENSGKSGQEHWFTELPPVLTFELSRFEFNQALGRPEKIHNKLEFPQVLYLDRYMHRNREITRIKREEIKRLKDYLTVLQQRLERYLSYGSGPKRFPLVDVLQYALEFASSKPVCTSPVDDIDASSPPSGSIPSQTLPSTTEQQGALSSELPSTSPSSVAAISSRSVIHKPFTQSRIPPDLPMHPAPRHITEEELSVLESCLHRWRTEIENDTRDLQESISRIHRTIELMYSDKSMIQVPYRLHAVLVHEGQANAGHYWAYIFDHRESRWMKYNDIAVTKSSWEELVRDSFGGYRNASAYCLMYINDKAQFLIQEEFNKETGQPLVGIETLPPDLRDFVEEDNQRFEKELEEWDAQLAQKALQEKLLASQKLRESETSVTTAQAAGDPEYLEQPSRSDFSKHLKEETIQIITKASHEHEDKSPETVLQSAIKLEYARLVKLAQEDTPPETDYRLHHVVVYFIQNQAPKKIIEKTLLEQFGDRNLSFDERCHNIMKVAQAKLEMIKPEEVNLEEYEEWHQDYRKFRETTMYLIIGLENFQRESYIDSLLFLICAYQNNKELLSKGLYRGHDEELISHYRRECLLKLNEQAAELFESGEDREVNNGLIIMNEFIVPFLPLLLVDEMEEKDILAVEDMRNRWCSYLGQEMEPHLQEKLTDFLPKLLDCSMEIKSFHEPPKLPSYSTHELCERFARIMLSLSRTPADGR
Summary of the method: as §1

[4] = target: T3, USP28 (UniProt Q96RU2)
T3 sequence (whole entry): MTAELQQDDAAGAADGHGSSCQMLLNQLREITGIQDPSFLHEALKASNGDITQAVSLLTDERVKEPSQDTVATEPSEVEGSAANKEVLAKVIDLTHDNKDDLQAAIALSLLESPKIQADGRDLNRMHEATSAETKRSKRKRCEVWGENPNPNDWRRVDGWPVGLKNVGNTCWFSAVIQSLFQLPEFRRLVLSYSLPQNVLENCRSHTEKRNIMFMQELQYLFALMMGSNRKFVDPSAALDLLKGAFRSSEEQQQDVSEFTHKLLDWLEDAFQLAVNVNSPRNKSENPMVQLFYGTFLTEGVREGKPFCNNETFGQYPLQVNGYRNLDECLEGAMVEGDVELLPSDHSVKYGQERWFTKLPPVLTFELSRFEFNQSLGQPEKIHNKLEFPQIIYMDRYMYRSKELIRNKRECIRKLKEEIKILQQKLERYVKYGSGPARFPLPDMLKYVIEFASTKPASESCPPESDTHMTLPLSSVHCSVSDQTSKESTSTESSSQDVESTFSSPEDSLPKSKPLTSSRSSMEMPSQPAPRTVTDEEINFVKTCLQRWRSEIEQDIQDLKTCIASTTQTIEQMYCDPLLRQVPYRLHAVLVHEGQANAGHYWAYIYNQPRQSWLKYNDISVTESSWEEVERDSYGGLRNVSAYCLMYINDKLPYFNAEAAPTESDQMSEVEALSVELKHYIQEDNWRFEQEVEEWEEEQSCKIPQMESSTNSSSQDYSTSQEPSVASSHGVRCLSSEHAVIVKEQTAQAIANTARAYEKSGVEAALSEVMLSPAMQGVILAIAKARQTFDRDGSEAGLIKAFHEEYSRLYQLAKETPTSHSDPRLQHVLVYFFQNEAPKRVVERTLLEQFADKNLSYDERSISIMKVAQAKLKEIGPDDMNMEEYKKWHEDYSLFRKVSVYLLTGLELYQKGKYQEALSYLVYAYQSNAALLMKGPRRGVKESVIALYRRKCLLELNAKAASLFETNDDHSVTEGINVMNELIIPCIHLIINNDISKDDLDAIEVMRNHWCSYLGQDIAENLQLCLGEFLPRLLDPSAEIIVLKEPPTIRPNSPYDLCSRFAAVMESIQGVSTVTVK
Summary of the method: as §1

Measured: log2 ratio of Biotin-Ahx-Ub-VS probe labelling

Sequence of USP24 (Q9UPU5 whole entry): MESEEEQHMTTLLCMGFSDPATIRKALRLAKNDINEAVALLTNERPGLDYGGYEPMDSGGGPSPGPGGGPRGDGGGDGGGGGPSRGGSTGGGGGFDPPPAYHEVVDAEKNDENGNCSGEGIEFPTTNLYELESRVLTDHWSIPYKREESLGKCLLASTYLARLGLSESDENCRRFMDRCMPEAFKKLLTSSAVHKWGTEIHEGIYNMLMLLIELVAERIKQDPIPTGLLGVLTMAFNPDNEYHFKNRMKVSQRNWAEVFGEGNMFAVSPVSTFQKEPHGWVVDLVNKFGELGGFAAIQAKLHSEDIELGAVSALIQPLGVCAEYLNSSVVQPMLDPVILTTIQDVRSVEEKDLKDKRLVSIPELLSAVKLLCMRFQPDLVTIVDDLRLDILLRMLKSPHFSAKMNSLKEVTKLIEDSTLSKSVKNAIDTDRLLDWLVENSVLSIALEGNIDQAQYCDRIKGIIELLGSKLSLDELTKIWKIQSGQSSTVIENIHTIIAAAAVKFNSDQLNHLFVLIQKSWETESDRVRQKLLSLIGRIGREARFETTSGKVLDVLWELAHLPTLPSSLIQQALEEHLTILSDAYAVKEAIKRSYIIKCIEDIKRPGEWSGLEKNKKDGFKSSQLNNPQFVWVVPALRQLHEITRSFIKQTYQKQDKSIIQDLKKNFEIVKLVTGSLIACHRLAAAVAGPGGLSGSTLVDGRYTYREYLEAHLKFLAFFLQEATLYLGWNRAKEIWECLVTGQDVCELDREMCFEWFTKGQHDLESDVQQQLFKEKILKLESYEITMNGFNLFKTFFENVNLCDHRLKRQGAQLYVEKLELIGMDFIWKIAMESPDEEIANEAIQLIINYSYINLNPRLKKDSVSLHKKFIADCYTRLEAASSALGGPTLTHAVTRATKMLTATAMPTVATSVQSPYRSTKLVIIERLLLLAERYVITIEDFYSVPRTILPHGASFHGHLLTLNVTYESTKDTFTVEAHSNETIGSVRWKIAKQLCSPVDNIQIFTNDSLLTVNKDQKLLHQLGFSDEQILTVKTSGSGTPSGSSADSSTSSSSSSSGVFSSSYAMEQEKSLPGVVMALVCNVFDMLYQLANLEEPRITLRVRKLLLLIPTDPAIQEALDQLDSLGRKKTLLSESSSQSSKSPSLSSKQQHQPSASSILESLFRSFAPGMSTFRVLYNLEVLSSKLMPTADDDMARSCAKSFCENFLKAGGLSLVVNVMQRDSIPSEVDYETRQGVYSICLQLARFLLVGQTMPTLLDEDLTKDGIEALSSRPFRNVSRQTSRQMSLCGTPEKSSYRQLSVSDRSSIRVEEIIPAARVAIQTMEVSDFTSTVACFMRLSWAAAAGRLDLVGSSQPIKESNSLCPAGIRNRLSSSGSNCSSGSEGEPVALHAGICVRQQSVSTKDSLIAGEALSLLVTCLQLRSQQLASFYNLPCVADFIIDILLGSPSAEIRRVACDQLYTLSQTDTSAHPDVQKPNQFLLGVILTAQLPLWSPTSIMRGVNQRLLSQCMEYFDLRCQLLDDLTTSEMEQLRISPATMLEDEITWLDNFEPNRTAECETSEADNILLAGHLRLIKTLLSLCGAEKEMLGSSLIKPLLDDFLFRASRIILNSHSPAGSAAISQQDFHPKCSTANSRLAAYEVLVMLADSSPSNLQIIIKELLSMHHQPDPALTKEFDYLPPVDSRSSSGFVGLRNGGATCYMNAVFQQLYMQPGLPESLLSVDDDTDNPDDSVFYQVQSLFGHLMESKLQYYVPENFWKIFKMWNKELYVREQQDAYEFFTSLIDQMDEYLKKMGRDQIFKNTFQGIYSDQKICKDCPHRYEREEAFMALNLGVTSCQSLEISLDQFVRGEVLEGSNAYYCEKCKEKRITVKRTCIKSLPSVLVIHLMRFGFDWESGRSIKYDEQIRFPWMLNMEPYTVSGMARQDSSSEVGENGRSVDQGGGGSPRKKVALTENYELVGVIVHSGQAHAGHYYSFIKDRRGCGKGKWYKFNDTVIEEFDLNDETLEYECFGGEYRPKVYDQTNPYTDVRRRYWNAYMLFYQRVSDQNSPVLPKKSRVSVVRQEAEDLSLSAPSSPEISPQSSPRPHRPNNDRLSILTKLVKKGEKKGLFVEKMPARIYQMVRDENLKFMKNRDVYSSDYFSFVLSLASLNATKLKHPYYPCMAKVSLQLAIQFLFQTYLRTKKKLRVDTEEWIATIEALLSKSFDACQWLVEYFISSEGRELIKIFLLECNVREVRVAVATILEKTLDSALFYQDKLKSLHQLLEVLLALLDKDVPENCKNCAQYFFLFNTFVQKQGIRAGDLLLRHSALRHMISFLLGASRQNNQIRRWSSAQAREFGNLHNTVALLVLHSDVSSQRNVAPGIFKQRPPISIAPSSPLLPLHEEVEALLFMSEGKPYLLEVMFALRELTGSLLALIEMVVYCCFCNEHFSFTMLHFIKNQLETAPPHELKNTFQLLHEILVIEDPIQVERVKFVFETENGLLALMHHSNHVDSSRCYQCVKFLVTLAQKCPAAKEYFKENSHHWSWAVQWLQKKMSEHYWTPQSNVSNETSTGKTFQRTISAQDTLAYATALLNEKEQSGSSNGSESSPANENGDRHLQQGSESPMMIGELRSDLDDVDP

Cl.O=C(CCl)NCCc1ncc(F)cc1F
inactive: [1] -0.108 | [2] -0.335 | [3] -0.361 | [4] -0.502
